Our source for the INHIBITION values is ChEMBL document CHEMBL4513216, “Probing the Open Global Health Chemical Diversity Library for Multistage-Active Starting Points for Next-Generation Antimalarials” (ACS Infect Dis, 2020).

Screen size: about 69,000 compounds; about 8,600 (12%) showed an effect of 50% or more. The list comes from a sample in which strong results are over-represented; it also holds similar structures and randomly drawn compounds.

This assay has as its system Plasmodium berghei. Kind of assay: Screen against P. berghei liver stage (PbLuc), transformed with Luciferase, at 10uM. Format: functional, HepG2. The following applies: tested at 10 uM.
On to `O=C(NC1CCC1)[C@@H]1C[C@@H]2CCN(Cc3ccncc3)C[C@H]2O1`, for which the INHIBITION is 32.7%.

On to `CCc1nnsc1C(=O)NCCc1nnc2n1CCC2`, for which the INHIBITION is given as 14.3%.

Turning to `CN(C)C(C(=O)N1Cc2ccccc2C1)c1ccccc1F` (configuration not stated), the INHIBITION is listed as 50.8%.

Turning to `CN(C)C(=O)NC1COC2(CCN(Cc3ccccc3)CC2)C1` (configuration not stated), the INHIBITION is 37.5%.

As for `Cc1cc(C2CCNCC2)nc(-c2ccsc2)n1`, the INHIBITION is listed as 20.2%.

`CN(CCCc1ccc(C(F)(F)F)cc1)Cc1nccn1C`: the INHIBITION came out at 66.8%.

For the molecule `CN(Cc1ccc([S+](C)[O-])cc1)c1cncc(Br)c1` (configuration not stated), the INHIBITION is listed as 58.4%.

For `CCN1CCC(=O)N(C)Cc2cc(F)ccc21`, the INHIBITION was determined as 35.8%.

As for `OCCNc1cc(-c2ccncc2)ncn1`, the INHIBITION is 47.1%.

Consider `CN1CC2(CCCN(Cc3ccc(Oc4ccccc4)cc3)C2)OC1=O` (configuration not stated), for which the INHIBITION amounted to 55%.

For the molecule `CCS(=O)(=O)N1CCC[C@]2(C(=O)N(C)C)CN(c3ncccn3)C[C@@H]2C1`, the INHIBITION is on record as -47.6%.

Regarding `Cn1cccc1C(=O)NC(C)(C(N)=O)c1cccc(Cl)c1` (configuration not stated), the INHIBITION worked out at 11.5%.

On to `CC(C)CCN(C)Cc1nc2c(cnn2C)c(=O)[nH]1`, for which the INHIBITION came out at -21.05%.

For the molecule `CCC[C@H]1CN(S(=O)(=O)c2ccc(CC)s2)C[C@@H]1N`, the INHIBITION is 52.2%.

With `Cc1ncnc(NC(CC(C)(C)C)c2cccnc2)c1C` (configuration not stated), the INHIBITION is given as 40.3%.

Turning to `COc1ccc(CN2CCC3(CC2)C(C(=O)O)CC(=O)N3C)cc1Cl` (configuration not stated), the INHIBITION was 39.9%.

Regarding `OCCNc1cc(N2CCC(n3cc(C4CCCC4)nn3)CC2)ncn1`, the INHIBITION came out at 28%.

Consider `Cn1ccnc1C(=O)N1CCC2(CCN2CC2CC2)C1` (configuration not stated), for which the INHIBITION was 13.7%.

Turning to `CSc1ncc(CNC(C)c2cnn(-c3ccccc3)c2C)cn1` (configuration not stated), the INHIBITION is 36.7%.

With `CCc1[nH]c2c(CNC(=O)C3CNC(=O)C3)cc(C)cc2c1C` (configuration not stated), the INHIBITION turned out to be 25.8%.

With `COc1ccccc1C(C)(C)NC(=O)NCCC(=O)NC1CCCC1`, the INHIBITION was found to be 19.7%.

Take `CS(=O)(=O)N1C[C@@H]2COC[C@]2(C(=O)NCCc2cccs2)C1`: the INHIBITION is listed as 24.9%.

As for `COc1ccc(C(=O)N(c2ccc(OC)c(F)c2)C(C)C)cn1`, the INHIBITION is 75.2%.

In the case of `CNS(=O)(=O)CCCN1CCCCCC1c1ccc(C)o1` (configuration not stated), the INHIBITION was 23.3%.

As to `CC(O)CN1CCN(Cc2coc(-c3ccc(Cl)cc3)n2)CC1` (configuration not stated), the INHIBITION was 47.1%.

For `COc1ccc(CC(=O)N2CCCCC2Cn2cccn2)cc1` (configuration not stated), the INHIBITION is on record as -8.11%.

`Cc1cnn(CC2CCCCN2C(=O)Cc2c(C)nn(C)c2C)c1` (configuration not stated): the INHIBITION turned out to be 7.08%.

Take `OC(CN(Cc1ccccc1)Cc1ccccn1)c1cccs1` (configuration not stated): the INHIBITION was 55.9%.

In the case of `COCCC1(C(=O)O)CCCN(C(=O)c2cc(Cl)ccc2F)C1` (configuration not stated), the INHIBITION is 58.8%.

For `Cc1nn(C)c(N(C)C)c1CNCc1ccc(OCCN(C)C)cc1`, the INHIBITION came out at 27.6%.

As to `Cc1nc(C2CCN(C(=O)c3cnc(N(C)C)nc3)CC2)c2sccn12`, the INHIBITION is -4.82%.

Turning to `Cc1cc(NC(C)c2nncn2C2CCCC2)n2nc(C)c(C)c2n1` (configuration not stated), the INHIBITION is on record as 32.1%.

Regarding `CC(=O)N1CCC(C)(c2cc(C(=O)NCC(C)(C)C)nc(C)n2)CC1`, the INHIBITION turned out to be 37.9%.

Consider `Fc1cccc2ncnc(NCCCc3ccncc3)c12`, for which the INHIBITION is 73%.

As for `CCOC(=O)[C@@H]1[C@@H](O)C(=O)N(C)C12CCN(C(=O)c1ccco1)CC2`, the INHIBITION was found to be -3.5%.

Take `Cc1cc(S(=O)(=O)NC(=O)CCc2cncc(F)c2)c(C)s1`: the INHIBITION is reported as 24.3%.

On to `CC(C)(C(=O)NCC1CCN(Cc2cccnc2)C1)c1ccccc1` (configuration not stated), for which the INHIBITION is listed as 6.66%.

On to `O=C(NCCCN1CCc2ccccc2C1)c1ccccc1Br`, for which the INHIBITION is on record as 5.03%.

Turning to `CCC(CO)N(Cc1ccsc1)Cc1ccccc1C(=O)O` (configuration not stated), the INHIBITION amounted to -69.3%.

Regarding `CS(=O)(=O)NCC1CCCCN1Cc1ccccc1C#N` (configuration not stated), the INHIBITION is reported as -27.6%.

As for `O=C(NCCCn1cncn1)c1ccc(-c2ccco2)[nH]c1=O`, the INHIBITION amounted to 56.3%.

For `CS(=O)(=O)NCCNc1ncnc2cccc(F)c12`, the INHIBITION is recorded as 24.9%.

For `CC(C)(C)OC(=O)NC1CCC(NC(=O)c2ccc[nH]2)CC1` (configuration not stated), the INHIBITION stood at 12.7%.

As to `CC(=O)N1CCc2c(nc(N(C)C)nc2NCCc2cccs2)C1`, the INHIBITION stood at 63.8%.

`Cc1noc(C(C)C)c1C(=O)NCC(c1ccccc1)N(C)C` (configuration not stated): the INHIBITION was -7.35%.

In the case of `O=C1[C@H]2CN(CC3CC3)C[C@H]2CN1Cc1cccc(F)c1`, the INHIBITION worked out at 39.8%.

Take `COc1cccc(C2CCCN2C(=O)c2cc3c(nc2OC)CCC3)c1` (configuration not stated): the INHIBITION is given as -10.8%.

`CC(C)(C)C(CCO)NC(=O)Nc1ccccc1` (configuration not stated): the INHIBITION was 43.7%.

Regarding `CCN(CC)C(=O)[C@@H]1C[C@@H](N)CN1c1nc(N2CCCC2)nc(C)c1C`, the INHIBITION was 33.4%.

`CC(C)Oc1ncccc1CNC(=O)N1CCC1c1ccccc1` (configuration not stated): the INHIBITION came to 52%.

For the molecule `O=C(NC1CC1)c1cc(C(F)(F)F)cc(C(=O)NC2CC2)n1`, the INHIBITION is 5.21%.

For the molecule `CCn1c(CN2CCC(O)(c3ccc4c(c3)OCO4)CC2)cnc1SC`, the INHIBITION is recorded as 34.15%.

`Cn1ccnc1C1(O)CCN(C(=O)Cc2ccccc2)CC1`: the INHIBITION is 7.635%.

For `N#CCCN(Cc1ccco1)C(=O)CN1CCCC1c1cccs1` (configuration not stated), the INHIBITION stood at 29.4%.

As for `c1cnc(N2CCCC3(CN(CC4CCOCC4)CCO3)C2)cn1` (configuration not stated), the INHIBITION is on record as -36%.

For `CC(C)N1CCc2ncn(C)c2C1C(=O)NCCN1CCCC1` (configuration not stated), the INHIBITION was determined as 67.4%.

On to `Cc1cc2n(n1)CC(CNCc1ccc(Oc3ccccc3)nc1)CN2` (configuration not stated), for which the INHIBITION is 21.55%.

`CCc1nccn1C1CCCN(C(=O)c2ccc3c(c2)nnn3C)C1` (configuration not stated): the INHIBITION stood at 12.7%.

In the case of `CN(C)C(=O)NCc1cc(=O)n2c(n1)CN(Cc1ccoc1)CCC2`, the INHIBITION was determined as 5.41%.

As to `CC(=O)N1CCC2(CCN(CC3CCOC3)C2)CC1` (configuration not stated), the INHIBITION is 42.1%.

For `Cc1[nH]ccc1C(=O)N(C)C1CC(=O)N(Cc2ccccc2)C1=O` (configuration not stated), the INHIBITION came out at 54.4%.

For the molecule `O=C1CC[C@H]2CN(Cc3cccnc3)CC[C@H]2N1CCc1c[nH]cn1`, the INHIBITION worked out at 23.9%.

Turning to `COc1ccc(CC(=O)N2C[C@H]3CN(Cc4ccccn4)C[C@H]3C2)cc1`, the INHIBITION is 18.6%.

Turning to `Cc1cccc(C2CCCN2C(=O)CCS(C)(=O)=O)c1C` (configuration not stated), the INHIBITION turned out to be -8.84%.

With `Cc1cc(C)c2nc(CN3CC[C@@H](O)C3)cc(O)c2c1`, the INHIBITION turned out to be 20.1%.

As to `CCCc1cc(N2CCC(NC3CCC(O)CC3)CC2)nc(C)n1` (configuration not stated), the INHIBITION worked out at 2.15%.

As for `COc1ccccc1CN(CC1CCCO1)C(=O)c1scnc1C` (configuration not stated), the INHIBITION worked out at -9.08%.

With `NC(=O)C(Cc1ccccc1)NS(=O)(=O)Cc1ccccc1Cl` (configuration not stated), the INHIBITION was 9.75%.

Consider `COCc1noc(CN2C(=O)OC[C@@H]2C(C)C)n1`, for which the INHIBITION is 14.6%.

For `CC(C)C(=O)N1CCCC2(C1)CN(c1nncs1)CCO2` (configuration not stated), the INHIBITION is 30.3%.

With `Cc1nnc(NCc2cccc(OCc3ccccn3)c2)c(C#N)c1C`, the INHIBITION is given as 40.1%.

Take `COCCNC(=O)[C@H]1CC[C@@H]2[C@@H](CCN2c2ncc(F)cn2)O1`: the INHIBITION is recorded as 0.734%.
